Among the data in ChEMBL document CHEMBL3433997, “St. Jude Leishmania screening dataset” (2016) are inhibition values, retold here.

Holding throughout (type): functional
For assay [1], the target named is Solute carrier family 2, facilitated glucose transporter member 1 (Homo sapiens) (UniProt P11166). Description: ST_JUDE_LEISH: Cytotoxicity at 2uM final concentration against transgenic Leishmania Mexicana promastigotes LmGLUT1 that are glucose transport deficient and complemented with the human glucose transporter GLUT1. Activity is measured by DNA content using SYBR green in vitro.

Assay [2] concerns the target Hexose transporter 1 (Plasmodium falciparum) (UniProt O97467). Description: ST_JUDE_LEISH: Cytotoxicity at 2uM final concentration against transgenic Leishmania Mexicana promastigotes LmPfHT that are glucose transport deficient and complemented with the Plasmodium falciparum hexose transporter. Activity is measured by DNA content using SYBR green in vitro.
Assay [3] addresses Glucose transporter (Leishmania mexicana) (UniProt O61059). Description: ST_JUDE_LEISH: Cytotoxicity at 2uM final concentration against transgenic Leishmania Mexicana promastigotes LmGT2 that are glucose transport deficient and complemented with the L. Mexicana glucose transporter 2. Activity is measured by DNA content using SYBR green in vitro.

Solute carrier family 2, facilitated glucose transporter member 1 (Homo sapiens), sequence (P11166 whole entry): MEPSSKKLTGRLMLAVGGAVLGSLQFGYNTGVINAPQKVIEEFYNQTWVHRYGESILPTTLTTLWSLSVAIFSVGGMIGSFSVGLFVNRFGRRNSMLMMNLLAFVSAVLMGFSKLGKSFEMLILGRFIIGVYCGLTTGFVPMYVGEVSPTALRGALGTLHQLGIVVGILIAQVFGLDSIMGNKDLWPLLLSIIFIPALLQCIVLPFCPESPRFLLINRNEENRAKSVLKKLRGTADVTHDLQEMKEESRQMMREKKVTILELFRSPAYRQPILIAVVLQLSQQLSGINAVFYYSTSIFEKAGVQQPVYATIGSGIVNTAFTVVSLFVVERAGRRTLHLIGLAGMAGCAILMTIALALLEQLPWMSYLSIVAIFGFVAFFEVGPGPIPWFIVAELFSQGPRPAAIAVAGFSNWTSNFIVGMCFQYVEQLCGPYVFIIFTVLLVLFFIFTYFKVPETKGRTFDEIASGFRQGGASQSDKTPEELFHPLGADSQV

`COc1ccc(C2=[N+]([O-])c3ccccc3C2=O)cc1`: the inhibition in assay [1] was 0.97%; in assay [2], 0.24%; in assay [3], -0.74%.
The like results for `Cc1ccc(NC(=O)c2cc([N+](=O)[O-])ccc2NCc2cccnc2)cc1Cl` were, in that order, 1.5%, 0.38% and 2.63%.
As to `Cc1ccccc1C1CCN(C2CCC(NC(=O)c3ccc(-c4cccc(C(F)(F)F)c4)o3)CC2)CC1` (centres undefined), the inhibition was 5.47% in assay [1], 2.19% in assay [2] and 3.24% in assay [3].
As to `COc1ccc(NC(C)C(=O)Nc2ccc(Br)cc2)cc1S(=O)(=O)N1CCCCC1` (centres undefined), the inhibition was -1% in assay [1], 1.34% in assay [2] and 1.93% in assay [3].
As to `O=C(Nc1ccc(-c2nc3ccccc3[nH]2)cc1)c1ccc(S(=O)(=O)N2CCCCC2)cc1`, the figures for the inhibition in assay [1], in assay [2] and in assay [3] were 3.08%, 4.17% and 0.68%, respectively.
`COc1ccc2nccc([C@@H](O)CN3CCC(NCc4cc5c(F)ccc(F)c5[nH]4)CC3)c2c1`: the results for the inhibition in assay [1], in assay [2] and in assay [3] were 21.9%, 29.8% and 2.77%, respectively.
The matching figures for `Cc1cccc(C)c1C1CCN(C2CCC(NC(=O)/C=C/c3ccccc3)CC2)CC1` (centres undefined): 5.77%, 5.67% and 5.46%.
For `O=C(NCc1ccco1)c1ccc(S(=O)(=O)c2ccc(Cl)cc2)cc1`, the inhibition in assay [1] is 0.13%; in assay [2], 1.22%; in assay [3], 0.06%.
Turning to `CC(=O)Nc1ccc(Nc2c3ccccc3nc3ccccc23)cc1`, the figures for the inhibition in assay [1], in assay [2] and in assay [3] were 8.17%, 7.37% and 0.02%, respectively.
For `O=C(/C=C/c1ccc(Cl)c(Cl)c1)NC1CCC(CN2CCC(c3coc4ccccc34)CC2)CC1` (centres undefined), the inhibition in assay [1] is -1.76%; in assay [2], 1.76%; in assay [3] it was -1.87%.
The like results for `O=C(NCCCCN1CCC(c2c[nH]c3ccc(-c4ccccc4)cc23)CC1)c1ccc(-c2ccccc2)cc1` were, in that order, 5.96%, 4.21% and 5.24%.
The like results for `Oc1ccc2[nH]cc(C3CCN(CCC(c4ccccc4)c4ccccc4)CC3)c2c1` were, in that order, 4.66%, 3.07% and 4.21%.
The matching figures for `CCCCn1c(Sc2ccc(C#N)c([N+](=O)[O-])c2)nnc1-c1cc(OC)cc(OC)c1`: 0.5%, 3.21% and 0.45%.
